# Results from publication PMC7862700, “An all-to-all approach to the identification of sequence-specific readers for epigenetic DNA modifications on cytosine”.
# Legend:
# Experiment in all cases: DAPPL (digital affinity profiling via proximity ligation, sequencing); 10 mM Tris-HCl pH 7.5, 50 mM NaCl, 1 mM DTT, 4% glycerol, room temperature, 30 min; GST-TFs on glutathione beads, 16-mer random dsDNA library, 0.1% formaldehyde crosslink after washing; high values mean tight binding
# FEV = target: T1, FEV (Homo sapiens, UniProt Q99581 1-238); settings: protein: recombinant; tags: N-terminal GST; dsDNA, one strand shown
# T1 sequence: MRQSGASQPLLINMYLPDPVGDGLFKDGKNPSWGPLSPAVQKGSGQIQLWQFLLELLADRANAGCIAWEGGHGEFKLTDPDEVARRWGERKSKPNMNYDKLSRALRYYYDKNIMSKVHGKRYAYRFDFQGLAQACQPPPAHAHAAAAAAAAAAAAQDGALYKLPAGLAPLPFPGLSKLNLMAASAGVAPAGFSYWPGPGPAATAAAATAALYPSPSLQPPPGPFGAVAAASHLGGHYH
# How it was run: (§1)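 In yeast, human transcription factors were expressed with a GST fusion, then pulled down on glutathione beads and given DNA barcodes. Pooled with a tag-only sample, they were exposed to 200 nmole of a 16-mer random double-stranded DNA library (Tris/NaCl/DTT/glycerol buffer, room temperature, 30 min), washed, crosslinked with 0.1% formaldehyde, proximity-ligated using BsaI/T4 ligase for 1 h at 37 °C, PCR-amplified and read on an Illumina NextSeq500. Each hexamer's frequency of reads for a factor, divided by the matching frequency for the tag-only sample, gives the binding signal.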
# ETV5 = ETV5 (Homo sapiens, UniProt P41161 1-510); settings: protein: recombinant; tags: N-terminal GST; dsDNA, one strand shown
# Sequence of ETV5 (P41161 whole entry): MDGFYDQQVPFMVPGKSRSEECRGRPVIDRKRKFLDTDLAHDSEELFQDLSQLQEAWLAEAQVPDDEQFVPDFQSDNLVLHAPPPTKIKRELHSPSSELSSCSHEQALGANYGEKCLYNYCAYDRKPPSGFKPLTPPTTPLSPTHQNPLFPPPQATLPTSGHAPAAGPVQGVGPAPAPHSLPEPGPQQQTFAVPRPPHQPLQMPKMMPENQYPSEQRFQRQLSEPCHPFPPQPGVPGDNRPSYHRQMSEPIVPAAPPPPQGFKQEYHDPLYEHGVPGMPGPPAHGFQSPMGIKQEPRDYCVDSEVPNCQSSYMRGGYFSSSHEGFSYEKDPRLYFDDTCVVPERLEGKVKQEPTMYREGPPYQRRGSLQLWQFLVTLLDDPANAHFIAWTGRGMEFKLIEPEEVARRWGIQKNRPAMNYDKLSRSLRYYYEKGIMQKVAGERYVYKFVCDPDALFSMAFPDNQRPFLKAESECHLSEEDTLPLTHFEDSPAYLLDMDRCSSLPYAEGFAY
# How it was run: as §1
# HSF1 = HSF1 (Homo sapiens, UniProt Q00613 1-529); settings: protein: recombinant; tags: N-terminal GST; chain copies: 3; dsDNA, one strand shown
# Sequence of HSF1 (Q00613 whole entry): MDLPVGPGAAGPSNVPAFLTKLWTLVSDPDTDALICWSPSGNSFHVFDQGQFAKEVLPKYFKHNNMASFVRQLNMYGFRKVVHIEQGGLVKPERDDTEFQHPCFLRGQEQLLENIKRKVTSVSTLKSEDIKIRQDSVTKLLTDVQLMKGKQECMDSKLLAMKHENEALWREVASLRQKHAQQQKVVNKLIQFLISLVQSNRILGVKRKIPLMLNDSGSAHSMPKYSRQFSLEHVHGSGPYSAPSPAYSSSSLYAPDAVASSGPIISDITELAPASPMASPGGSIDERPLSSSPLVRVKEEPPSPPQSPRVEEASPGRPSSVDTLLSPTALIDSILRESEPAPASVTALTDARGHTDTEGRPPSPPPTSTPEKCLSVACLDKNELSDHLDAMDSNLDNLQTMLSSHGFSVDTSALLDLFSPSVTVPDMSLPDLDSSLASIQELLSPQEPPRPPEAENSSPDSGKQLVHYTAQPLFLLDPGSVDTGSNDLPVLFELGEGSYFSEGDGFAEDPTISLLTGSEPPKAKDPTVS
# How it was run: as §1
# SPIC = target: T2, SPIC (Homo sapiens, UniProt Q8N5J4 1-248); settings: protein: recombinant; tags: N-terminal GST; dsDNA, one strand shown
# T2 sequence: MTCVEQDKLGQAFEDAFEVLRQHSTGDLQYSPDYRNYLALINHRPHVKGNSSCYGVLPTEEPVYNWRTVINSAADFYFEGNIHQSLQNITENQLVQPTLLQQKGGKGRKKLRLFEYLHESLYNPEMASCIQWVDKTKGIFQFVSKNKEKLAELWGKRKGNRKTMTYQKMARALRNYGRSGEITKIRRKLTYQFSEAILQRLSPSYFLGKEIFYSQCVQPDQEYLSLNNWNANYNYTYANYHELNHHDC
# How it was run: as §1
# ELF4 = ELF4 (Homo sapiens, UniProt Q99607 1-663); settings: protein: recombinant; tags: N-terminal GST; dsDNA, one strand shown
# Sequence of ELF4 (Q99607 whole entry): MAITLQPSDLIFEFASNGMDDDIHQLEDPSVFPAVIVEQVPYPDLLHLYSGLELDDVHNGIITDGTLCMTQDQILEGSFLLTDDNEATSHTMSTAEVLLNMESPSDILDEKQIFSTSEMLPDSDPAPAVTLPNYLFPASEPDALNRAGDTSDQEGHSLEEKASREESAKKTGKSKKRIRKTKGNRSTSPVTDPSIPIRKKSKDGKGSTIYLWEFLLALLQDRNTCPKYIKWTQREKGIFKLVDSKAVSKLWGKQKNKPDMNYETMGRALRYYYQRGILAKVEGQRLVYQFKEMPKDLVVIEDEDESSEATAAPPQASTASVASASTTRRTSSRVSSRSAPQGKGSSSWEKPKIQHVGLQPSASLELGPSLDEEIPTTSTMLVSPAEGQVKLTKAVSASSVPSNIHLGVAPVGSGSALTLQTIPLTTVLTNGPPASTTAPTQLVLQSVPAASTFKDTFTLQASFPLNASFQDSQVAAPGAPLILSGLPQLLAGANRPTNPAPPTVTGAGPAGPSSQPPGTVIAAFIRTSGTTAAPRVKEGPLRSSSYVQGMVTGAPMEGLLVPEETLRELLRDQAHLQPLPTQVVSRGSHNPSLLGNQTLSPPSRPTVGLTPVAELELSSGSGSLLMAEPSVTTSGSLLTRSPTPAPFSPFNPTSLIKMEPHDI
# How it was run: as §1
# ELK4 = target: T3, ELK4 (Homo sapiens, UniProt P28324-2 1-405); settings: protein: recombinant; tags: N-terminal GST; dsDNA, one strand shown
# T3 sequence: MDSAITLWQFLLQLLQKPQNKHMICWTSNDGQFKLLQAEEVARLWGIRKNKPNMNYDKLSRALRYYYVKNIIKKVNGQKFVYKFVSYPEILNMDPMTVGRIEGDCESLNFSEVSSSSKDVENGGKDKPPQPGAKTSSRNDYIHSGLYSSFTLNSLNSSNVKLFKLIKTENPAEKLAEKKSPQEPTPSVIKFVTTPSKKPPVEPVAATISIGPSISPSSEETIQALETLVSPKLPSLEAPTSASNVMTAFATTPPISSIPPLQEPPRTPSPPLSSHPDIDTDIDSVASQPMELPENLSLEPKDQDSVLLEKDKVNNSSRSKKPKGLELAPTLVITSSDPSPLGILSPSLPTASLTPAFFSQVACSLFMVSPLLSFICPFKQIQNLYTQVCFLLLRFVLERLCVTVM
# How it was run: as §1
# ETV2 = target: T4, ETV2 (Homo sapiens, UniProt O00321 1-342); settings: protein: recombinant; tags: N-terminal GST; dsDNA, one strand shown
# T4 sequence: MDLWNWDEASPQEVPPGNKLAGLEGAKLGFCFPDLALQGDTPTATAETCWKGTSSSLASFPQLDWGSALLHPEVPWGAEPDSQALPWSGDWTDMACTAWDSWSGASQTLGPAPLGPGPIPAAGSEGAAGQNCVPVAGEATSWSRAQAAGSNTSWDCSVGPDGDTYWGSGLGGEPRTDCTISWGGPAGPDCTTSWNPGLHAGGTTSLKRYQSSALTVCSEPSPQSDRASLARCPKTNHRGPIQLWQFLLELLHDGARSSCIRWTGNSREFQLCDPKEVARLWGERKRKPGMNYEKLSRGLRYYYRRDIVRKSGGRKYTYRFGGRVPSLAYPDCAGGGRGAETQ
# How it was run: as §1
# ELF3 = target: T5, ELF3 (Homo sapiens, UniProt P78545 1-371); settings: protein: recombinant; tags: N-terminal GST; dsDNA, one strand shown
# T5 sequence: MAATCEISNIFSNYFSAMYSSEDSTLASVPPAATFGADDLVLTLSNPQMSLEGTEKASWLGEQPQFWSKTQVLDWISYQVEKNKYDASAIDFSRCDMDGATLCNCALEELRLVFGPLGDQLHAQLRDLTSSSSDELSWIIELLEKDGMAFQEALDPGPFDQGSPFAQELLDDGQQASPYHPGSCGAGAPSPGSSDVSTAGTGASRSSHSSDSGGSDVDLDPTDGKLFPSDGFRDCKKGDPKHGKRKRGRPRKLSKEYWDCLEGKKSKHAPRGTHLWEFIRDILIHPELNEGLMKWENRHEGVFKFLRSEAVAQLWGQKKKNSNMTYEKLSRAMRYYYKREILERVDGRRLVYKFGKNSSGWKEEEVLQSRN
# How it was run: as §1
# CRX = CRX (Homo sapiens, UniProt O43186 1-299); settings: protein: recombinant; tags: N-terminal GST; dsDNA, one strand shown
# Sequence of CRX (O43186 whole entry): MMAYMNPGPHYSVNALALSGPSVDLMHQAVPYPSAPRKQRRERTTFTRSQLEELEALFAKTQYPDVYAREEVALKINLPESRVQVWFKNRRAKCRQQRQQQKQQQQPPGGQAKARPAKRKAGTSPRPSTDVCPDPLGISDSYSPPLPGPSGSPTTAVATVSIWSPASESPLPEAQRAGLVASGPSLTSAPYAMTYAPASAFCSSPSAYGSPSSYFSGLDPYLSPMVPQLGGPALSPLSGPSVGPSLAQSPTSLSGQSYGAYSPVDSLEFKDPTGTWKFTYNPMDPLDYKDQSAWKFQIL
# How it was run: as §1
# ETV1 = ETV1 (Homo sapiens, UniProt P50549 1-477); settings: protein: recombinant; tags: N-terminal GST; dsDNA, one strand shown
# Sequence of ETV1 (P50549 whole entry): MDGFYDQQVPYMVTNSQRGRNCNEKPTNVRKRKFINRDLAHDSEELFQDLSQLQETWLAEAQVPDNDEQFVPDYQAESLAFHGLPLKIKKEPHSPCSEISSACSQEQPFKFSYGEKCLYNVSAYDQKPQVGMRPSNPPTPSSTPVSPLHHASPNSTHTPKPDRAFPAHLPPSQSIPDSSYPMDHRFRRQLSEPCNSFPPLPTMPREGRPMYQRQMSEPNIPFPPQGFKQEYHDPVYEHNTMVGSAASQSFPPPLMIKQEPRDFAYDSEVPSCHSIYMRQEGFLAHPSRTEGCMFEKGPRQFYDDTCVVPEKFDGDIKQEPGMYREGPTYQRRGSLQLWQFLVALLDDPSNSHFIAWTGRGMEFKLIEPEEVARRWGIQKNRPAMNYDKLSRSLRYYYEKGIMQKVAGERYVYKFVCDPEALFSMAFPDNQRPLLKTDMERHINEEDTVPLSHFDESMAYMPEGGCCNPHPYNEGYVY
# How it was run: as §1
# ERF = target: T6, ERF (Homo sapiens, UniProt P50548 1-548); settings: protein: recombinant; tags: N-terminal GST; dsDNA, one strand shown
# T6 sequence: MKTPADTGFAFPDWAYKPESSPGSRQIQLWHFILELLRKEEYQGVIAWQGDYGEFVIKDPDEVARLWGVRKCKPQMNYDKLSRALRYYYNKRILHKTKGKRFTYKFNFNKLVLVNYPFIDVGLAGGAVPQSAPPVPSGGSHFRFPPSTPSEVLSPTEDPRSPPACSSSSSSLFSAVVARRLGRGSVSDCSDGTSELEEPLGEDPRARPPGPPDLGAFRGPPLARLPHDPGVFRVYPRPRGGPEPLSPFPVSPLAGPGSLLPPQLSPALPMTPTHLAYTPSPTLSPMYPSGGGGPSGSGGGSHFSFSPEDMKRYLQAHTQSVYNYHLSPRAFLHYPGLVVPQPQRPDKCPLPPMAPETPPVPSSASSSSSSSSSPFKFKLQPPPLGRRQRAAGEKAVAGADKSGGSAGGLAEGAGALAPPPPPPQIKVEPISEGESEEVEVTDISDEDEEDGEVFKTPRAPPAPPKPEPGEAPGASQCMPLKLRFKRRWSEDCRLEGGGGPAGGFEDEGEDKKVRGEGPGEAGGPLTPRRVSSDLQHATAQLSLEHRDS
# How it was run: as §1
# ETV3L = target: T7, ETV3L (Homo sapiens, UniProt Q6ZN32 1-361); settings: protein: recombinant; tags: N-terminal GST; dsDNA, one strand shown
# T7 sequence: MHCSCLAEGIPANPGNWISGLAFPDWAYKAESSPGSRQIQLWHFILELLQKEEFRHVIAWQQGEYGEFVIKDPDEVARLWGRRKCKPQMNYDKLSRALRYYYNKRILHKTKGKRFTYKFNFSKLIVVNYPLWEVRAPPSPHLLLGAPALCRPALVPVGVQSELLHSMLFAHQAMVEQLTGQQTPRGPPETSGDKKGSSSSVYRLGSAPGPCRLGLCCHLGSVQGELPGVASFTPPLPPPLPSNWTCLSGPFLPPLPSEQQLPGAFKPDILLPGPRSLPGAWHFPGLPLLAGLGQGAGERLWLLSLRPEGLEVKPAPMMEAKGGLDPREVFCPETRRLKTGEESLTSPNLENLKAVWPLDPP
# How it was run: as §1
# ETS2 = target: T8, ETS2 (Homo sapiens, UniProt P15036 1-469); settings: protein: recombinant; tags: N-terminal GST; dsDNA, one strand shown
# T8 sequence: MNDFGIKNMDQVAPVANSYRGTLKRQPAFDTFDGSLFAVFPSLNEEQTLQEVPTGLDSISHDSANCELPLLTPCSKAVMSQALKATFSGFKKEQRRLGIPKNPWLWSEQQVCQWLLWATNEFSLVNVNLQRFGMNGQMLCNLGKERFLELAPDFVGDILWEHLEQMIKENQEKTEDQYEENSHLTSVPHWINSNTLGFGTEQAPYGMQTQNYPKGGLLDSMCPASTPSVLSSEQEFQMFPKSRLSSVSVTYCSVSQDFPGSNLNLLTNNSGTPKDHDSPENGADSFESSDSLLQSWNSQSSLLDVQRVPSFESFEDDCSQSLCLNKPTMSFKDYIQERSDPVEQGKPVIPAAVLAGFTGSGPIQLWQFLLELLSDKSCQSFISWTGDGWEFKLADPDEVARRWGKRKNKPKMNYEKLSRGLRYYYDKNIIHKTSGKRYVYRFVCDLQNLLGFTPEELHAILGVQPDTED
# How it was run: as §1
# SPDEF = target: T9, SPDEF (Homo sapiens, UniProt O95238 1-335); settings: protein: recombinant; tags: N-terminal GST; dsDNA, one strand shown
# T9 sequence: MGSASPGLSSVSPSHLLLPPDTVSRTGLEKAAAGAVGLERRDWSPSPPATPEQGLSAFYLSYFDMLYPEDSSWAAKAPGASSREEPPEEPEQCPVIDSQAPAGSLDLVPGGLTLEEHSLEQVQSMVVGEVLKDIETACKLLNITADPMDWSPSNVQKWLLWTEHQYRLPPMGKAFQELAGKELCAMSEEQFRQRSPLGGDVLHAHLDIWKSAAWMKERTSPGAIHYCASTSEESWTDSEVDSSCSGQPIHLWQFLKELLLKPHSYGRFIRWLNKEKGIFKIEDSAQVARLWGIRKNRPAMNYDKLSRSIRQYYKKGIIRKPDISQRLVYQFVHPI
# How it was run: as §1
# ETV7 = target: T10, ETV7 (Homo sapiens, UniProt Q9Y603 1-341); settings: protein: recombinant; tags: N-terminal GST; dsDNA, one strand shown
# T10 sequence: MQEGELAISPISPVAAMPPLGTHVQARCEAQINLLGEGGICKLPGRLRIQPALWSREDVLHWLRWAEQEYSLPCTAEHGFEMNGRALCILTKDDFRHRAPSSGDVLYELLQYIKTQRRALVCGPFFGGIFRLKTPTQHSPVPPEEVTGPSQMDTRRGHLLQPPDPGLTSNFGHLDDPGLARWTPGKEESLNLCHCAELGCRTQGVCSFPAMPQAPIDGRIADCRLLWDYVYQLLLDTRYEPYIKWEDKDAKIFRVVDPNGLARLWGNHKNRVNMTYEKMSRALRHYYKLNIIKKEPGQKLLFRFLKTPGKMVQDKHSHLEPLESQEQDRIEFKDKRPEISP
# How it was run: as §1
# ELF5 = target: T11, ELF5 (Homo sapiens, UniProt Q9UKW6-2 1-255); settings: protein: recombinant; tags: N-terminal GST; dsDNA, one strand shown
# T11 sequence: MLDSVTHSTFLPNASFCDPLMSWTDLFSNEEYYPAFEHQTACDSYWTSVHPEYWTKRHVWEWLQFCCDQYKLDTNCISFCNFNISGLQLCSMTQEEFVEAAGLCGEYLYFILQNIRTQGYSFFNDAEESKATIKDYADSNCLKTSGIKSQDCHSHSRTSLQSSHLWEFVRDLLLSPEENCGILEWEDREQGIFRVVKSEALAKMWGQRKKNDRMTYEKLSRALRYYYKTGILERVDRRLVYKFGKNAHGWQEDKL
# How it was run: as §1
# ETV3 = target: T12, ETV3 (Homo sapiens, UniProt P41162-2 1-143); settings: protein: recombinant; tags: N-terminal GST; dsDNA, one strand shown
# T12 sequence: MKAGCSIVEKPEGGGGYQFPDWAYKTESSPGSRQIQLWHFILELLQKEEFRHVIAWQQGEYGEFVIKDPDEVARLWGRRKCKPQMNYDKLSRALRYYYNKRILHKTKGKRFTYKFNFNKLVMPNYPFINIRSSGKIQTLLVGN
# How it was run: as §1
# ETV6 = ETV6 (Homo sapiens, UniProt P41212 1-452); settings: protein: recombinant; tags: N-terminal GST; dsDNA, one strand shown
# Sequence of ETV6 (P41212 whole entry): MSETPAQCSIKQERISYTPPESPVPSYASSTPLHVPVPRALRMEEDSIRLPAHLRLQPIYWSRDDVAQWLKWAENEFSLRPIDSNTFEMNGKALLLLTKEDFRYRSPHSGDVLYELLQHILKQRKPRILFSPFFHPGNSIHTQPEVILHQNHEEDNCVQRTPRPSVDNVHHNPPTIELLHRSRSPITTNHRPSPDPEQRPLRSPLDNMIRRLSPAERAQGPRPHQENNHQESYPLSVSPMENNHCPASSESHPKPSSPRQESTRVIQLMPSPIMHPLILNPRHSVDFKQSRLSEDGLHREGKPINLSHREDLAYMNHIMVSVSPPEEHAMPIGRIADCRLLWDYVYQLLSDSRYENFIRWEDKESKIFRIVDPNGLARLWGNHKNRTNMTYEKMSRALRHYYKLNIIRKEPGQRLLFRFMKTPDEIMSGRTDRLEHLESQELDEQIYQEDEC
# How it was run: as §1
sequence,measurement,setting,value
TGTTTA,binding signal,FEV,"1.12 fold enrichment (6-mer frequency, TF over GST control)"
same,binding signal,ETV5,"1.19 fold enrichment (6-mer frequency, TF over GST control)"
same,binding signal,HSF1,"1.12 fold enrichment (6-mer frequency, TF over GST control)"
same,binding signal,SPIC,"1.05 fold enrichment (6-mer frequency, TF over GST control)"
same,binding signal,ELF4,"1.11 fold enrichment (6-mer frequency, TF over GST control)"
same,binding signal,ELK4,"1.25 fold enrichment (6-mer frequency, TF over GST control)"
same,binding signal,ETV2,"1.04 fold enrichment (6-mer frequency, TF over GST control)"
same,binding signal,ELF3,"1.22 fold enrichment (6-mer frequency, TF over GST control)"
same,binding signal,CRX,"1.25 fold enrichment (6-mer frequency, TF over GST control)"
same,binding signal,ETV1,"1.09 fold enrichment (6-mer frequency, TF over GST control)"
same,binding signal,ERF,"1.22 fold enrichment (6-mer frequency, TF over GST control)"
same,binding signal,ETV3L,"1.2 fold enrichment (6-mer frequency, TF over GST control)"
same,binding signal,ETS2,"1.13 fold enrichment (6-mer frequency, TF over GST control)"
same,binding signal,SPDEF,"1.17 fold enrichment (6-mer frequency, TF over GST control)"
same,binding signal,ETV7,"1.3 fold enrichment (6-mer frequency, TF over GST control)"
same,binding signal,ELF5,"1.19 fold enrichment (6-mer frequency, TF over GST control)"
same,binding signal,ETV3,"1.12 fold enrichment (6-mer frequency, TF over GST control)"
same,binding signal,ETV6,"1.19 fold enrichment (6-mer frequency, TF over GST control)"
